MITF inh: MITF inhibitors, primary screen, biochemical, AlphaScreen, human | 0.91% of 650,000 active | inhibition, % at 2.6 µM | AlphaScreen MITF homodimerization, bead proximity signal; in the data active = inhibition above about 50%;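 also: 0% = vehicle wells with protein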
GPR151 ag: activators of human GPR151, primary screen, cell-based, PathHunter beta-arrestin, luminescence. G-protein coupled receptor 151 (Homo sapiens), Q8TDV0. PathHunter beta-arrestin GPR151 cells. activation, % at 11.2 µM. 1% of 650,000 active. AID 1508602, 2020; in the data active = activation above about 4.9%;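 also: 0% = median of compound wells and 100% = cells with positive control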
TEAD-YAP block: TEAD-YAP interaction inhibition, primary screen, TEAD-YAP interaction inhibitor project, luminescence, HEK-TIYL cells; TEAD-Gal4/YAP UAS-luciferase luminescence; inhibition, % at 9.12 µM; 1.4% of 640,000 active; in the data active = inhibition above about 32%;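 also: 0% = median of test compound wells and 100% = reference inhibitor wells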
FBW7 activator: FBW7 E3 ligase activators, primary screen, biochemical, AlphaScreen, human; normalized activity (activation), % at 26.1 µM; AlphaScreen FBW7–phospho-cyclin E peptide binding, activator screen; AID 1259310, 2017; 0.13% of 650,000 active; in the data active = normalized activity above about 1.9%;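 also: purified mutant Fbw7 with reduced substrate affinity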
Target sequence (Q969H0 whole entry, looked up): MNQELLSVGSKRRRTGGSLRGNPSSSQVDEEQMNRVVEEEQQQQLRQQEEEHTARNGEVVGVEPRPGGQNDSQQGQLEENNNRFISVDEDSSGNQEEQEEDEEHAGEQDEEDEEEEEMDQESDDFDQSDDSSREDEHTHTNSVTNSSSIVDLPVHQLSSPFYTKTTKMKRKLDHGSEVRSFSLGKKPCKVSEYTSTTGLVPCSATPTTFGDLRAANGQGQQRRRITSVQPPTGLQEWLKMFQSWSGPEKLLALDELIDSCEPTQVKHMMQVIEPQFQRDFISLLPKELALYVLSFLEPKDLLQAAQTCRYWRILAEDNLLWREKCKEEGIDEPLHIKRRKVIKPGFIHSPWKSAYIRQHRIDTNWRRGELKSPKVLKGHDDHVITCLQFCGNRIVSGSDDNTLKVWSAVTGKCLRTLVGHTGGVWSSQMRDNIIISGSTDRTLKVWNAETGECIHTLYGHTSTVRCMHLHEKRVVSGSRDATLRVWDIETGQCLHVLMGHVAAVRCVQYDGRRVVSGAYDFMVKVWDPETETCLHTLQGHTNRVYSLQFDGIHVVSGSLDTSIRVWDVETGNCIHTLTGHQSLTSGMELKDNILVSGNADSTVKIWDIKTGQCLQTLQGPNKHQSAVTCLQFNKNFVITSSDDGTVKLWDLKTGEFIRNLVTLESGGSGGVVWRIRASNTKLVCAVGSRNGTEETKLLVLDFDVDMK
MITF inh conf: MITF inhibitors, retest of hits, confirmation, biochemical, AlphaScreen, triplicate; shares compounds with MITF inh; AlphaScreen MITF homodimerization, biotin/His-MITF beads; inhibition, % at 2.6 µM; 16% of 4,700 active; AID 1259372, 2018;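 active = inhibition above a cutoff derived from the DMSO control wells, cut at about 28% in these data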;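 also: 0% = MITF dimer wells with DMSO only; inhibitors lower the bead chemiluminescence by keeping MITF from dimerizing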
AS interf ctr: AlphaScreen optical interference compounds, counter-screen for MITF inhibitor project, biochemical, triplicate; shares compounds with MITF inh; LysRS AlphaScreen counterscreen, signal interference; inhibition, % at 2.6 µM; 7.6% of 4,700 active; AID 1259376, 2018;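 active = inhibition above a cutoff derived from the DMSO control wells, cut at about 30% in these data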
* hit, by the source's call; . = not tested or not shown. The list is not random: actives were taken first. Their share in the collection is about 3.4%.

SMILES	MITF inh	GPR151 ag	TEAD-YAP block	FBW7 activator	MITF inh conf	AS interf ctr
O=CN1CCN(Cc2ccc(Cl)cc2)CC1	50	1	12	0	.	.
COc1cc(Nc2nc(SCC(=O)NCC3CCCO3)nc3ccccc23)cc(OC)c1 (stereo unspecified)	60*	0	5	0	-12	-8
O=C(CC1c2ccccc2Oc2ccccc21)Nc1ccc(NC(=O)C23CC4CC(CC(C4)C2)C3)cc1	3	0	-18	0	.	.
O=C(N/N=C/c1ccccc1[N+](=O)[O-])c1ccccc1[N+](=O)[O-]	-4	-1	-46	0	.	.
CC1CCN(Cc2ccc(O)c3ncccc23)CC1	83*	1	41*	0	97*	100*
Cc1sc2ncnc(N3CCNC(=O)C3)c2c1C	2	-1	22	0	.	.
O=C(N/N=C/c1ccccc1)c1ccccc1[N+](=O)[O-]	5	1	0	0	.	.
Cc1cccc(NC(=O)CNCCCN2CCOCC2)c1C	76*	1	-2	0	-14	-6
CCOc1cccc(OCCCCN2CCN(C)CC2)c1	71*	-2	2	0	13	14
COc1cc(C2C(C#N)=C(N)N(c3cccc(C(F)(F)F)c3)C3=C2C(=O)CC(C)(C)C3)cc(OC)c1OC (stereo unspecified)	10	0	0	0	.	.
CCN1CCN(CC(=O)N(C)c2ccccc2)CC1	67*	1	-2	0	-11	1
CCOc1ccc(NC(=O)C(NS(=O)(=O)c2cccc3nsnc23)C(C)C)cc1 (stereo unspecified)	1	0	-9	0	.	.
CCOc1ccc(NC(=O)CSC2=C(C#N)C(c3ccco3)C(C(=O)Nc3ccccc3C)=C(C)N2)cc1 (stereo unspecified)	63*	1	7	0	0	3
CS(=O)(=O)c1ccc(-c2ccc3c(c2)CC(CNC(=O)CCc2cccnc2)O3)cc1 (stereo unspecified)	-13	1	12	0	.	.
O=C(COc1ccccc1)NCCS(=O)(=O)N1CCN(c2ccccc2F)CC1	0	0	-3	0	.	.
O=S(=O)(c1ccc(F)cc1)N1CCC(O)(c2cccnc2)CC1	72*	-1	-1	0	12	17
COc1ccc(CN2CCC(C(=O)NC(C)c3ccccc3)CC2)c(OC)c1 (stereo unspecified)	51*	0	7	0	10	17
O=C(CC(NCC1CCCO1)C(=O)O)Nc1cccc(Cl)c1 (stereo unspecified)	1	-1	-18	0	.	.
COc1ccc(-c2nnc3n2N=C(c2ccccc2)CS3)cc1	14	-1	0	0	.	.
CC1=NN(c2nnc(C)c(=O)[nH]2)C(=O)C1	103*	-1	7	0	83*	100*
CC(=O)c1cccc(-c2nc(NCCCN3CCCC3=O)c3[nH]cnc3n2)c1	14	2	0	0	.	.
Cn1c(-c2ccc3c(c2)OCO3)cnc1NC(=O)c1ccc(F)cc1	0	-1	-42	-1	.	.
O=C(c1ccc2c(c1)OCO2)N1CCN(Cc2ccc3c(c2)OCO3)CC1	-3	-2	-4	0	.	.
C=CCc1cc(Cl)ccc1OCCNCCO	52*	-1	14	0	5	-9
CN(CC(=O)Nc1c2c(nc3c1CCC3)CCCC2)Cc1ccccc1	68*	-1	0	0	2	1
SMILES	MITF inh	GPR151 ag	TEAD-YAP block	FBW7 activator	MITF inh conf	AS interf ctr
O=S(=O)(c1ccc(F)cc1)N1CCN(Cc2ccc(F)cc2)CC1	-7	0	-2	0	.	.
Clc1ccccc1CSc1ccc2nnc(-c3ccncc3)n2n1	8	-1	11	0	.	.
COCCNC(=O)N1CCN(Cc2nc3ccccc3n2C)CC1	78*	0	5	0	8	20
Cc1ccc2nc(-c3ccc4c(c3)NC(=O)CO4)cn2c1	3	-1	-49	0	.	.
CC1CN(Cc2ccccc2Br)CC(C)O1 (stereo unspecified)	67*	-1	0	0	1	4
CCOc1ccc(OCCCN2CCN(C)CC2)cc1	79*	2	-9	0	-1	17
CC1CCCC(C)N1CCCNC(=O)c1cn(C(C)c2ccc(F)cc2)nn1 (stereo unspecified)	10	0	0	0	.	.
O=C1C2C3C=CC(C3)C2C(=O)N1c1ccc2c(c1)CCC2 (stereo unspecified)	79*	0	-5	0	4	12
CS(=O)(=O)N1CCN(C2CCCCC2)CC1	58*	0	-5	0	-1	0
CC1CCc2c(sc(NC(=O)c3cc(-n4cnnc4)ccc3Cl)c2C#N)C1 (stereo unspecified)	1	2	3	0	.	.

High-throughput results from PubChem.
